Records with an inconclusive call do not appear. Active and inactive are the calls of the source. Unless noted, calls follow the shape of the dose curve; as a rule, active = well fitted curve in the direction sought with a large enough effect in the repeat runs; inconclusive = weak or mixed curves; inactive = no such curve, though single readings can be large; an effect the other way counts as inactive or inconclusive.
Experiments:
[1] = target: Estrogen receptor (Homo sapiens) (UniProt P03372); experiment: qHTS assay to identify small molecule agonists of the estrogen receptor alpha (ER-alpha) signaling pathway in the presence of an antagonist (AID 1259383; calls by dose curve; also: top concentration of the series differs between compounds; nearly all actives have a fitted effect of over 15% in size)
Method in brief: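 ER-alpha agonism measured under antagonist challenge: 10.0nM ICI-182,780 (final) plus compound, 15 concentrations, 22hr, VM7Luc4E2 ERE-luciferase cells. Read by luminescence.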

[2] = qHTS assay to identify small molecule agonists or antagonists of the thyroid stimulating hormone receptor (TSHR) signaling pathway - wild type cell line counter screen (AID 1259384; calls by dose curve)
Method in brief: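 Counter screen in untransfected Hek293: compounds (15-point titration, triplicate) plus phosphodiesterase inhibitor Ro20-1724 added after 18 h plating; 30 min RT. Intracellular cAMP via competitive d2/cryptate immunoassay, 1 h incubation.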

[3] = target: Thyrotropin receptor (Homo sapiens) (UniProt P16473); experiment: qHTS assay to identify small molecule antagonists of the thyroid stimulating hormone receptor (TSHR) signaling pathway (AID 1259385; calls by dose curve; also: nearly all actives have a fitted effect of over 20% in size)
Method in brief: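 Antagonist mode: compound-treated TSHR-expressing HEK293 cells were stimulated with 1.5 ng/mL TSH (final) in presence of Ro20-1724 for 30 min at RT. HTRF cAMP detection after 1 h; each compound tested at 15 concentrations, triplicate.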

[4] = qHTS assay to identify small molecule agonists of the estrogen receptor alpha (ER-alpha) signaling pathway in the presence of an antagonist - cell viability counter screen (AID 1259386);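 also: series mostly up to about 92 µM; cells exposed to compounds for 22 h at 37 °C before the viability read; nearly all actives have a fitted effect of over 30% in size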
Method in brief: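 Steps: 5-day stripped-FBS culture; seed and incubate 24hr; add ICI-182,780 (10.0nM final); pin 15-point compound titration; incubate 22hr at 37C; add CellTiter-Fluor at 21hr; read fluorescence.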

[5] = target: Progesterone receptor (Homo sapiens) (UniProt P06401); experiment: qHTS assay to identify small molecule agonists of the progesterone receptor (PR) signaling pathway (AID 1346784; calls by dose curve; also: nearly all actives have a fitted effect of over 30% in size)
Method in brief: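 Reporter assay, GripTite PR-UAS-bla HEK 293T cells: 16 hr exposure to DMSO-dissolved compounds at 37C, 5% CO2, in steroid-depleted (2% charcoal-stripped FBS) medium; beta-lactamase measured by FRET fluorescence.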

[6] = target: Progesterone receptor (Homo sapiens) (UniProt P06401); experiment: qHTS assay to identify small molecule antagonists of the progesterone receptor (PR) signaling pathway (AID 1346795; active = well fitted inhibition curve with a large enough effect in the signal ratio in the repeat runs, not every such curve was filed as active; the % refers to the signal ratio)
Method in brief: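 Stimulus R5020 at 1 nM final; cells HEK293T PR-UAS-bla; medium with 2% charcoal-stripped FBS; compound exposure 16 hr at 37C, 5% CO2; detection by FRET beta-lactamase substrate, 2 hr, room temperature.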

[7] = qHTS assay to identify small molecule antagonists of the progesterone receptor (PR) signaling pathway - cell viability counter screen (AID 1346798); also: series mostly up to about 92 µM; nearly all actives have a fitted effect of over 50% in size
Method in brief: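 In the same plates used for the beta-lactamase readout, cell viability of compound- and R5020-treated PR-UAS-bla HEK293T cells (16 hr, 37C) was assessed by CellTiter-Glo luminescence.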

[8] = qHTS assay to identify small molecule agonists of the progesterone receptor (PR) signaling pathway - cell viability counter screen (AID 1346799; calls by dose curve; also: nearly all actives have a fitted effect of over 45% in size)
Method in brief: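 Multiplexed viability read: CellTiter-Glo luminescence, 30 min RT, following LiveBLAzer FRET measurement on PR-UAS-bla HEK293T cells exposed to compounds 16 hr.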

[9] = qHTS assay to identify small molecule antagonists of the TGF-beta/Smad signaling pathway - cell viability counter screen (AID 1346824); also: nearly all actives have a fitted effect of over 50% in size
Method in brief: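 Cytotoxicity counter-screen run in the same wells as the beta-lactamase Smad reporter read: CellTiter-Glo luminescence after 30 min at room temperature. HEK 293T SBE-bla cells had 5 hr compound exposure at 37 C with TGF-beta1 (0.25 ng/mL stock).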

[10] = qHTS assay to identify small molecule agonists of the TGF-beta/Smad signaling pathway - cell viability counter screen (AID 1346829); also: top concentration of the series differs between compounds; nearly all actives have a fitted effect of over 45% in size
Method in brief: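 Same-well cytotoxicity: CellTiter-Glo added after the 2 hr room-temperature beta-lactamase substrate step, luminescence measured 30 min later; cells had 5 hr of compound at 37 C.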

[11] = qHTS assay to identify small molecule agonists of the TGF-beta/Smad signaling pathway (AID 1346859; active = well fitted activation curve with a large enough effect in the signal ratio in the repeat runs, not every such curve was filed as active; the % refers to the signal ratio; also: series mostly up to about 77 µM)
Method in brief: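 Screening used HEK 293T SBE-bla cells at 4,000/well. Test agents: 5 hr, 37 C. Detection: FRET substrate, 2 hr RT, then excitation 405 nm with emissions at 460 and 530 nm.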

[12] = target: Thyrotropin-releasing hormone receptor (Homo sapiens) (UniProt P34981); experiment: qHTS assay to identify small molecule antagonists of the thyrotropin-releasing hormone receptor (TRHR) signaling pathway (AID 1346877; active = well fitted inhibition curve with a large enough effect in the repeat runs, not every such curve was filed as active; also: series mostly up to about 51 µM)
Method in brief: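 Human TRHR in HEK293 cells; inhibition of the intracellular calcium rise triggered by 1 nM TRH was followed by fluorescence over 3 min. Compounds were run at 15 concentrations, three replicates each.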

[13] = target: Thyrotropin-releasing hormone receptor (Homo sapiens) (UniProt P34981); experiment: qHTS assay to identify small molecule agonists of the thyrotropin-releasing hormone receptor (TRHR) signaling pathway (AID 1346891; calls by dose curve; also: series mostly up to about 58 µM)
Method in brief: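 Readout was intracellular calcium fluorescence in TRHR-Hek293 cells. Cells were incubated 18 h, dye-loaded 2 h at 37 °C, and treated with compound in agonist mode.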

[14] = Human pregnane X receptor (PXR) small molecule agonists, qHTS cell viability counter screen (AID 1346977); also: nearly all actives have a fitted effect of over 50% in size
Method in brief: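 In each well, the PXR reporter HepG2 line was checked for viability: CellTiter-Fluor reagent added 23hr post-dosing, fluorescence read after 1hr incubation at 37C.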

[15] = Caspase-3/7 induction in HepG2 cells by small molecules, qHTS assay (AID 1346978); also: nearly all actives have a fitted effect of over 15% in size
Method in brief: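 Caspase-3/7 induction was measured by Caspase-Glo 3/7 luminescence (30 min, room temperature) after a 17 hr compound exposure of wild-type HepG2 cells seeded at 2,000 per well and pre-incubated 5 hr.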

[16] = target: Nuclear receptor subfamily 1 group I member 2 (Homo sapiens) (UniProt O75469); experiment: Human pregnane X receptor (PXR) small molecule agonists, qHTS assay (AID 1346982); also: nearly all actives have a fitted effect of over 35% in size
Method in brief: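 After plating in 5% charcoal-stripped FBS and a 5 hr rest, PXR-Luc HepG2 cells received compounds in DMSO. Following 24 hr at 37 C, ONE-Glo was added and light output read.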

[17] = target: Nuclear receptor subfamily 1 group I member 2 (Rattus norvegicus) (UniProt Q9R1A7); experiment: Rat pregnane X receptor (rPXR) activation by small molecules, qHTS assay (AID 1346983); conditions: rPXR luciferase reporter cells, One-Glo luminescence, 24 h; max activation: active compounds read high; also: nearly all actives have a fitted effect of over 20% in size
Method in brief: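 Luminescent readout (One-Glo luciferase, 30 min room temperature) followed 24 hr compound treatment at 37 C of rPXR cells plated 2,000 per well and preincubated 5hr; qHTS format with compounds delivered in DMSO.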

[18] = Caspase-3/7 induction in CHO-K1 cells by small molecules, qHTS cell viability counter screen (AID 1346979); also: nearly all actives have a fitted effect of over 35% in size
Method in brief: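 Following a 5hr settling period, CHO-K1 cells at 1,500 per well received DMSO-dissolved compounds. Cell viability was quantified 16hr later by CellTiter-Fluor fluorescence, measured after 1hr with reagent at 37C.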

[19] = Caspase-3/7 induction in CHO-K1 cells by small molecules, qHTS assay (AID 1346980); also: nearly all actives have a fitted effect of over 15% in size
Method in brief: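 Luminescent Caspase-Glo 3/7 read (30min, room temperature) quantified apoptosis induction. Cells were wild-type CHO-K1, treated with compound for 17hr at 37 C and 5% CO2.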

[20] = Caspase-3/7 induction in HepG2 cells by small molecules, qHTS cell viability counter screen (AID 1346981); also: series mostly up to about 92 µM; nearly all actives have a fitted effect of over 30% in size
Method in brief: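 The parent HepG2 line is plated at 2,000 cells per well and rested 5 hr before compound pinning from DMSO stocks. Following a 16-hr treatment at 37 C, a fluorogenic live-cell substrate (CellTiter-Fluor) reports viability after 1 hr.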
% is scaled to controls: 0 for no effect and ±100 for the full control effect.

Chain of Nuclear receptor subfamily 1 group I member 2 (Homo sapiens) (O75469 whole entry, looked up): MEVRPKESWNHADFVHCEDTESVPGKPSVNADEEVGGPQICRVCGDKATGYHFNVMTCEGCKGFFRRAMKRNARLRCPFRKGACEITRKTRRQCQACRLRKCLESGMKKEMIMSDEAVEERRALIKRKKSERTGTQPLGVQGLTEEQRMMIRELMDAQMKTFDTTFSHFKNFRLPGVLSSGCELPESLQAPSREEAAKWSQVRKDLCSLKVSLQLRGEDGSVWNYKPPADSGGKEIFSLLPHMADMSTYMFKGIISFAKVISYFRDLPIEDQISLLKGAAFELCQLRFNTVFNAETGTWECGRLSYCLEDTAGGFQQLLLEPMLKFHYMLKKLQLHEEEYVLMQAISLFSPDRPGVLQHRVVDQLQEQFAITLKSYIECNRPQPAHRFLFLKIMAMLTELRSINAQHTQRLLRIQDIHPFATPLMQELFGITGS
Chain of Thyrotropin receptor (Homo sapiens) (P16473 whole entry, looked up): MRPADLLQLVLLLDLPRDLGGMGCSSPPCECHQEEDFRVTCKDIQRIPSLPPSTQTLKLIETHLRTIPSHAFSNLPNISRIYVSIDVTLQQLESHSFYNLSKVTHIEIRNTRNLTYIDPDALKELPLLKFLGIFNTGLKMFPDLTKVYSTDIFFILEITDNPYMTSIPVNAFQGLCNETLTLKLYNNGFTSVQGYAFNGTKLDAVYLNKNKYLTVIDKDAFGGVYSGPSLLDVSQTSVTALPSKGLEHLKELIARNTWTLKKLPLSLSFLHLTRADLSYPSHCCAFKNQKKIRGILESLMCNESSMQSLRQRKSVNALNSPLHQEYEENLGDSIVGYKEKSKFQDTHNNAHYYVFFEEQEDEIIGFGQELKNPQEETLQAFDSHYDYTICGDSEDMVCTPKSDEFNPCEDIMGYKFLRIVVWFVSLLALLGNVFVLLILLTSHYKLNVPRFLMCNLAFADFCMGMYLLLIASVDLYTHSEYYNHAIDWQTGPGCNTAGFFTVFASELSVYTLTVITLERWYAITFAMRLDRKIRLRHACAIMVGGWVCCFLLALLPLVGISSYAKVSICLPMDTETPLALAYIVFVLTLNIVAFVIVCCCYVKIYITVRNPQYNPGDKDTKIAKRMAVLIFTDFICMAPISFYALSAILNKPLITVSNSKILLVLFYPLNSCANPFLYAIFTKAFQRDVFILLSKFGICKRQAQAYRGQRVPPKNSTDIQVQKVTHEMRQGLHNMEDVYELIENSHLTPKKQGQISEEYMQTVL
Chain of Estrogen receptor (Homo sapiens) (P03372 whole entry, looked up): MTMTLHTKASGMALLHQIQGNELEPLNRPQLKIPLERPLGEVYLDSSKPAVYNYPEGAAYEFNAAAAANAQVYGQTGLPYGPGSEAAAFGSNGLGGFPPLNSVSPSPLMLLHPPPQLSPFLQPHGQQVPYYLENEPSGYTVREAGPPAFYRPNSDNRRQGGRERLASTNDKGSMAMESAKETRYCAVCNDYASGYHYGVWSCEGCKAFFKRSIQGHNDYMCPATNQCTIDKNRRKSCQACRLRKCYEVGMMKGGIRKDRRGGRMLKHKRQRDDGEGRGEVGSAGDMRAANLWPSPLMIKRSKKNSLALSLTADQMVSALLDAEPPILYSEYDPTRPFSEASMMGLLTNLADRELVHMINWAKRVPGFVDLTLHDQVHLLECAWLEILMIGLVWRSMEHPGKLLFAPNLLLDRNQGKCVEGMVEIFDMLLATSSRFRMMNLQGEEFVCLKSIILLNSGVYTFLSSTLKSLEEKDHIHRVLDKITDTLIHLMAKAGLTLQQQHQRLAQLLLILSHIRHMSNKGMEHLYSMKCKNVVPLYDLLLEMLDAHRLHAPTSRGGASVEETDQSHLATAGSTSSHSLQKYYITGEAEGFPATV
Chain of Nuclear receptor subfamily 1 group I member 2 (Rattus norvegicus) (Q9R1A7 whole entry, looked up): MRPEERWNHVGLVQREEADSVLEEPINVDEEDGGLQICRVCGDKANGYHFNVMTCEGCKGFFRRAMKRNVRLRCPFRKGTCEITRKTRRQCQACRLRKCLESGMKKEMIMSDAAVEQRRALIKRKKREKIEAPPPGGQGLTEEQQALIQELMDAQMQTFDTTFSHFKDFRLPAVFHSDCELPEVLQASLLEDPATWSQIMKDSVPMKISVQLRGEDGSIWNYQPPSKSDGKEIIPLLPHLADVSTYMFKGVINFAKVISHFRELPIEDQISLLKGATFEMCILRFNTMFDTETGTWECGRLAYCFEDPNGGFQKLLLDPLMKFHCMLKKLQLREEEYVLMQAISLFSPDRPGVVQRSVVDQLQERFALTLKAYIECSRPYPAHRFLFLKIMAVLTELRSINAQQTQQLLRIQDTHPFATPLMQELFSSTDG
Chain of Thyrotropin-releasing hormone receptor (Homo sapiens) (P34981 whole entry, looked up): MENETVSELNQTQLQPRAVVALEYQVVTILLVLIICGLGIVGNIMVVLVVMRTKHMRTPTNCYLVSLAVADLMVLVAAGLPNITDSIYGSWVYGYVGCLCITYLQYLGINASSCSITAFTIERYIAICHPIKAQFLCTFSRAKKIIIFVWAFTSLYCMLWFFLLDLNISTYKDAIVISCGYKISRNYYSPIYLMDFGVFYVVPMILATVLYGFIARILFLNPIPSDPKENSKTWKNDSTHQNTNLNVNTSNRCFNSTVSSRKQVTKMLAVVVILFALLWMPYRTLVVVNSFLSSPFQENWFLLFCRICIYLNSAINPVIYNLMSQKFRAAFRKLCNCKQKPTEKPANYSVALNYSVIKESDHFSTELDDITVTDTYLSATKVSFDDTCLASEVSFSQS
Chain of Progesterone receptor (Homo sapiens) (P06401 whole entry, looked up): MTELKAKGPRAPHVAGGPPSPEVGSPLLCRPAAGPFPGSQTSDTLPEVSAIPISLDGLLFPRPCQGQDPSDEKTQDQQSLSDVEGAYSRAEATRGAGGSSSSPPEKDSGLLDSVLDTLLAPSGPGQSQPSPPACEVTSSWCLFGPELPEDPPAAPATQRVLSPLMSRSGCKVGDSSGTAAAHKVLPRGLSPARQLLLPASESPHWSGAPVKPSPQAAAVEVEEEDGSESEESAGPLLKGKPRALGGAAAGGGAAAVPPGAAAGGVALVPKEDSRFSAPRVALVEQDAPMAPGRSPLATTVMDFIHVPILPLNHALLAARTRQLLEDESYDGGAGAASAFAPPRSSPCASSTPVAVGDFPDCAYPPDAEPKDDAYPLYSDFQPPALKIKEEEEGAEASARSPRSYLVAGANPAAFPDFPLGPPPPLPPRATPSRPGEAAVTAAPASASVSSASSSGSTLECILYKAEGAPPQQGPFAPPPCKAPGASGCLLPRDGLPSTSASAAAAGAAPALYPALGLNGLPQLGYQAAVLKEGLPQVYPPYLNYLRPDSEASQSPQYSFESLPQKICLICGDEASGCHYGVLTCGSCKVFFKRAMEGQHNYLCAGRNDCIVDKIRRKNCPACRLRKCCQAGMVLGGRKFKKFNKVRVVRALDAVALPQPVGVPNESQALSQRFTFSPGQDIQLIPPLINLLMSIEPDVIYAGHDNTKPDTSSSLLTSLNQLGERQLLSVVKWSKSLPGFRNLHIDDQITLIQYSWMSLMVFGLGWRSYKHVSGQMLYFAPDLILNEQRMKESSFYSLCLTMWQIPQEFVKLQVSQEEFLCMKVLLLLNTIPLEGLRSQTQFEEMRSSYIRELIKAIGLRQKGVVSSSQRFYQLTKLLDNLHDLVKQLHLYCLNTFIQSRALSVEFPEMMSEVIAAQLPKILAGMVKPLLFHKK

NC(=O)NC(=O)Cc1ccccc1
inactive: outcome [1] | outcome [2] | outcome [3] | Potency [4] | Potency [5] | Potency [6] | Potency [7] | Potency [8] | outcome [9] | outcome [10] | outcome [11] | outcome [12] | outcome [13] | Potency [14] | outcome [15] | Potency [16] | max activation [17] -4.53%

O=C(COCCOCCOCC(=O)Nc1c(I)cc(I)c(C(=O)O)c1I)Nc1c(I)cc(I)c(C(=O)O)c1I
inactive: outcome [1] | outcome [2] | outcome [3] | Potency [4] | Potency [5] | Potency [6] | Potency [7] | Potency [8] | outcome [9] | outcome [10] | outcome [11] | outcome [12] | outcome [13] | Potency [14] | outcome [15] | Potency [18] | outcome [19] | Potency [20] | Potency [16]

O=C1OC(=O)c2cc(Oc3ccc4c(c3)C(=O)OC4=O)ccc21
inactive: outcome [1] | outcome [2] | outcome [3] | Potency [4] | Potency [5] | Potency [6] | Potency [7] | Potency [8] | outcome [9] | outcome [10] | outcome [11] | outcome [12] | outcome [13] | Potency [14] | outcome [15] | outcome [19] | Potency [20] | Potency [16]

COc1ccc(/C=N/NC(=O)c2ccncc2)cc1OC
inactive: outcome [1] | outcome [2] | outcome [3] | Potency [4] | Potency [5] | Potency [6] | Potency [7] | Potency [8] | outcome [9] | outcome [10] | outcome [11] | outcome [12] | outcome [13] | Potency [14] | outcome [15] | Potency [18] | Potency [20] | Potency [16] | max activation [17] -2.5%

N#CCCOCCOCCC#N
inactive: outcome [1] | outcome [2] | outcome [3] | Potency [4] | Potency [5] | Potency [6] | Potency [7] | Potency [8] | outcome [9] | outcome [10] | outcome [11] | outcome [12] | outcome [13] | Potency [14] | outcome [15] | outcome [19] | Potency [20] | Potency [16]

Cc1nc2ccccc2c(=O)o1
inactive: outcome [1] | outcome [2] | outcome [3] | Potency [4] | Potency [5] | Potency [6] | Potency [7] | Potency [8] | outcome [9] | outcome [10] | outcome [11] | Potency [14] | outcome [15] | Potency [18] | outcome [19] | Potency [20] | Potency [16]

COC(OC)C(C)c1ccccc1 (stereo not given)
inactive: outcome [1] | outcome [2] | outcome [3] | Potency [4] | Potency [5] | Potency [6] | Potency [8] | outcome [9] | outcome [10] | outcome [11] | outcome [12] | outcome [13] | Potency [14] | outcome [15] | Potency [18] | outcome [19] | Potency [20] | Potency [16]

CCCCC(CC)COC(=O)c1ccccc1 (stereo not given)
inactive: outcome [1] | outcome [2] | outcome [3] | Potency [4] | Potency [5] | Potency [6] | Potency [7] | Potency [8] | outcome [9] | outcome [10] | outcome [12] | outcome [13] | Potency [14] | outcome [15] | Potency [18] | outcome [19] | Potency [20] | Potency [16]

NCCc1ccn[nH]1
inactive: outcome [1] | outcome [2] | outcome [3] | Potency [4] | Potency [5] | Potency [6] | Potency [7] | Potency [8] | outcome [9] | outcome [10] | outcome [11] | Potency [14] | outcome [15] | Potency [18] | Potency [20] | Potency [16] | max activation [17] -4.71%

CC(C)CCO
inactive: outcome [1] | outcome [2] | outcome [3] | Potency [4] | Potency [5] | Potency [6] | Potency [7] | Potency [8] | outcome [9] | outcome [10] | outcome [11] | Potency [14] | outcome [15] | Potency [18] | outcome [19] | Potency [20] | Potency [16]

Nc1ccc(S(=O)(=O)Nc2ccccn2)cc1
inactive: outcome [1] | outcome [2] | outcome [3] | Potency [4] | Potency [5] | Potency [6] | Potency [7] | Potency [8] | outcome [9] | outcome [10] | Potency [14] | outcome [15] | Potency [18] | outcome [19] | Potency [20] | Potency [16] | max activation [17] -1.43%

CCCCCCCC/C=C\CCCCCCCC(=O)OC[C@@H](O)[C@H]1OC[C@H](O)[C@H]1O
inactive: outcome [1] | outcome [2] | outcome [3] | Potency [4] | Potency [5] | Potency [6] | Potency [7] | Potency [8] | outcome [9] | outcome [10] | outcome [11] | Potency [14] | outcome [15] | outcome [19] | Potency [20] | Potency [16]

CN[C@@H]1[C@H](O)[C@H](NC)[C@H]2O[C@@]3(O)C(=O)C[C@@H](C)O[C@H]3O[C@@H]2[C@H]1O
inactive: outcome [1] | outcome [2] | outcome [3] | Potency [4] | Potency [5] | Potency [6] | Potency [7] | Potency [8] | outcome [9] | outcome [10] | Potency [14] | outcome [15] | outcome [19] | Potency [20] | Potency [16] | max activation [17] -0.189%

CNC(=O)NC
inactive: outcome [1] | outcome [2] | outcome [3] | Potency [4] | Potency [5] | Potency [6] | Potency [7] | Potency [8] | outcome [10] | outcome [11] | Potency [14] | outcome [15] | Potency [18] | outcome [19] | Potency [20] | Potency [16]

CCCCCC1Nc2cc(C(F)(F)F)c(S(N)(=O)=O)cc2S(=O)(=O)N1 (stereo not given)
inactive: outcome [1] | outcome [2] | outcome [3] | Potency [4] | Potency [5] | Potency [6] | Potency [7] | outcome [9] | outcome [10] | outcome [12] | outcome [13] | Potency [14] | outcome [15] | Potency [18] | outcome [19] | Potency [20] | Potency [16]

CO[Si](CCCS)(OC)OC
inactive: outcome [1] | outcome [2] | outcome [3] | Potency [4] | Potency [5] | Potency [6] | Potency [7] | outcome [9] | outcome [10] | outcome [11] | Potency [14] | outcome [15] | outcome [19] | Potency [20] | Potency [16]

C=C[Si](C)(C)O[Si](C)(C)C=C
inactive: outcome [1] | outcome [2] | outcome [3] | Potency [4] | Potency [5] | Potency [6] | Potency [7] | outcome [9] | outcome [10] | outcome [11] | Potency [14] | outcome [15] | outcome [19] | Potency [20] | Potency [16]

— PubChem BioAssay (Tox21)
